Data from ChEMBL document CHEMBL3988442, “University of Dundee, Small-Polar-MMV Screening Library” (2021).
For some assays here: Entries with a potency or affinity are not part of this list.

Columns and labels:
Set-up in all cases: scale not given: direction of the effect not stated beside the values
[1] = molecular target: Protein translocase subunit SecA (Escherichia coli (strain K12)) (UniProt P10408); assay: Assay to Identify E. coli SecA ATPase Inhibitors; assay type: functional; details: 30 µM
Chain of Protein translocase subunit SecA (Escherichia coli (strain K12)) (P10408 whole entry): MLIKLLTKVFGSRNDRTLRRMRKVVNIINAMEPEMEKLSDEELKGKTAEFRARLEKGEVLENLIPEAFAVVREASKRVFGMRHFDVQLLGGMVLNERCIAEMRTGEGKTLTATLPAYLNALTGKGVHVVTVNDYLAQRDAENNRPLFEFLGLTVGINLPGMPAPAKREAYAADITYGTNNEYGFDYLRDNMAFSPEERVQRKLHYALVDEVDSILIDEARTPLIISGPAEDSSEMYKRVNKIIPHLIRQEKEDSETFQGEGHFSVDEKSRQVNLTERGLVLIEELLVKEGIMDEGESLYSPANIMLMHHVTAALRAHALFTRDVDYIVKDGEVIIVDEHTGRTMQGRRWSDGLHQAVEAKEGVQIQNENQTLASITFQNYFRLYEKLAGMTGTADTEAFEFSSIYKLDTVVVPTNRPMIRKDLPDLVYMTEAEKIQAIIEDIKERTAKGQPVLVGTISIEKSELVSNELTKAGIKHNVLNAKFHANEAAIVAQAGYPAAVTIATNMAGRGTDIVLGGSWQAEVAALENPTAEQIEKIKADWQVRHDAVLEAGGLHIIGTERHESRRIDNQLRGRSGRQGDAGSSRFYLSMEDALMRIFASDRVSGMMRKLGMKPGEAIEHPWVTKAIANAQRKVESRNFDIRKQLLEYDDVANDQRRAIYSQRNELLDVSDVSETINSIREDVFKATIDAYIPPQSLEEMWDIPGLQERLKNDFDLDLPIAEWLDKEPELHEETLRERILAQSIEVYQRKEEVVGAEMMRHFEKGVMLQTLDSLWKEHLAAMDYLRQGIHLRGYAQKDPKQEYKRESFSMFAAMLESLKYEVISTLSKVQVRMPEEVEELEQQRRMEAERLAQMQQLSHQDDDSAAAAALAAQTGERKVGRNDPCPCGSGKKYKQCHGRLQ

[2] = molecular target: T1, Ubiquitin-activating enzyme e1, putative (Leishmania donovani (strain BPK282A1)) (UniProt E9BSI1); assay: Leishmania donovani Ubiquitin Activating Enzyme (LdE1); assay type: functional; details: 30 µM
T1 sequence (whole entry): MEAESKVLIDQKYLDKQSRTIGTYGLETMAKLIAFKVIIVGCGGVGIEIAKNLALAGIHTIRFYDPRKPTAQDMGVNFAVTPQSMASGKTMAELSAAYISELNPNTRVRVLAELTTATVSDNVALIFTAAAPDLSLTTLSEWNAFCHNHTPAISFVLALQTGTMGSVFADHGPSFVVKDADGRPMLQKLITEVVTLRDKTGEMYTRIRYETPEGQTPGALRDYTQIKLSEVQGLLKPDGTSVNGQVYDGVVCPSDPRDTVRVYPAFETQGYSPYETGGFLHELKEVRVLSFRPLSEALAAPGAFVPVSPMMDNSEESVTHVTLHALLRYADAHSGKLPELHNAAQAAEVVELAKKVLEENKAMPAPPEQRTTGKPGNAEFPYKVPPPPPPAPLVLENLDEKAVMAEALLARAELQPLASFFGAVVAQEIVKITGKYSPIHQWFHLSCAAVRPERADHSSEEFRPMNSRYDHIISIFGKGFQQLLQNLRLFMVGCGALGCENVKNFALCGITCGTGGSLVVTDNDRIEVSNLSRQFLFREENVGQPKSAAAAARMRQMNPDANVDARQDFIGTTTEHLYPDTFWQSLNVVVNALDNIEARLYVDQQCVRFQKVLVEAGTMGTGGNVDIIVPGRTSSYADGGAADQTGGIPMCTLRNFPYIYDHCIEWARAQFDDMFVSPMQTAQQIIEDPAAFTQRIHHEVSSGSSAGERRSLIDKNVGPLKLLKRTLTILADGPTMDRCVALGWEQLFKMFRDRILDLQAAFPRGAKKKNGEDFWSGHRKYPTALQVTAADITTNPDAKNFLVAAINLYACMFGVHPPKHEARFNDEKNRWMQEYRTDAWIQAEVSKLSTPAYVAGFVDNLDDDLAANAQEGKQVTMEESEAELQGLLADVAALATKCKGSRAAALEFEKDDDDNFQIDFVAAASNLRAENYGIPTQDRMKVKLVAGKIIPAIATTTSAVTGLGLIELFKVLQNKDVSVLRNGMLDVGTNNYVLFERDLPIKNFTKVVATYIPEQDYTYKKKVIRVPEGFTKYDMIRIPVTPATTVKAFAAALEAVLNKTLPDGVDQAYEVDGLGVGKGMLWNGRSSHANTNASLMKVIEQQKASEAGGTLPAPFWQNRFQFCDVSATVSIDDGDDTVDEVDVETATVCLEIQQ

[3] = molecular target: AMP-activated protein kinase, AMPK (Homo sapiens) (UniProt P54646+O43741+P54619+Q9UGJ0+Q9Y478+Q13131+Q9UGI9); assay: AMP-dependent Kinase enzyme assay. An in vitro enzyme assay that detects ADP turnover that is directly proportional to AMPK activity. This uses naive AMPK that is activated during the assay with MK-8722; assay type: functional; details: 30 µM
[4] = molecular target: Sialic acid-binding Ig-like lectin 9 (Homo sapiens) (UniProt Q9Y336); assay: Hs-Siglec9 ALPHAscreen SOP 20170721; details: 10 µM
Chain of Sialic acid-binding Ig-like lectin 9 (Homo sapiens) (Q9Y336 whole entry): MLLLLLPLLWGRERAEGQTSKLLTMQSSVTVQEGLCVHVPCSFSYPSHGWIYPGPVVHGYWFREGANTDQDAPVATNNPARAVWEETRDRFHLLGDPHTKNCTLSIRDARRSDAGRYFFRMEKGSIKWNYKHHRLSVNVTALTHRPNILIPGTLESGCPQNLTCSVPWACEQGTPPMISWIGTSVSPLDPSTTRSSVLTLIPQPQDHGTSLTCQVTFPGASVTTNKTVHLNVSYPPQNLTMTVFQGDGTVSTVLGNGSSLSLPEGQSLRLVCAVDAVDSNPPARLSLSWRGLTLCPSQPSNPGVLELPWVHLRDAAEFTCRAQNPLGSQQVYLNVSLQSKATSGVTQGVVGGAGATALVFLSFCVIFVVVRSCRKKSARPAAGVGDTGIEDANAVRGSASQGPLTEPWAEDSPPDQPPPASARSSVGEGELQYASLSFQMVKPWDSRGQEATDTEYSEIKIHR

Trypanosoma cruzi = assay: Trypanosoma cruzi phosphomannomutase and mannose-1-phosphate guanylyltransferase assay; assay type: functional; details: 10 µM
[5] = molecular target: T2, Arginase-2, mitochondrial (Homo sapiens) (UniProt P78540); assay: in vitro enzyme assay to detect the production of urea directly proportional to the activity of Arginase II; assay type: functional; details: 33.3 µM; note: in the data most compounds retested in dose-response had high values
T2 sequence (whole entry): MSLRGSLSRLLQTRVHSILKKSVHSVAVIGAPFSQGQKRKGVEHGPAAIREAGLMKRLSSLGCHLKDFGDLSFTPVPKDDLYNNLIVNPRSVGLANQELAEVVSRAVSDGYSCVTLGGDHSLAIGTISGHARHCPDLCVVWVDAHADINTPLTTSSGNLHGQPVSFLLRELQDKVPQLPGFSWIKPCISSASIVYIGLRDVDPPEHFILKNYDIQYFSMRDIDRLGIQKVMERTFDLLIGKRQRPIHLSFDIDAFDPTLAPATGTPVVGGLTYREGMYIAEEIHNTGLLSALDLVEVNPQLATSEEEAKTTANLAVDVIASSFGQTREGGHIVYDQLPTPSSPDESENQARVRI

[6] = molecular target: T3, Proteasome subunit beta (Trypanosoma cruzi) (UniProt O96673); assay: Trypanosoma cruzi proteasome chymotrypsin-like activity (TcProtChymo) assay.; note: in the data most compounds retested in dose-response had high values; assay type: functional; details: 9.37 µM
T3 sequence (whole entry): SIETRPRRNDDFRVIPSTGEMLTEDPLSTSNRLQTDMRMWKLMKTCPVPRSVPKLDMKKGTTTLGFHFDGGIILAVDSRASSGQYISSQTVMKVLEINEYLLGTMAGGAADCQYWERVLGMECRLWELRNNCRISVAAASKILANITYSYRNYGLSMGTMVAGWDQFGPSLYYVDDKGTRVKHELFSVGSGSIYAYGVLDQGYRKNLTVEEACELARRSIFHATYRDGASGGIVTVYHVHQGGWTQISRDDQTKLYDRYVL

Homo sapiens = species: Homo sapiens; assay: To identify inhibition of the IFN signalling (Jak-Stat) pathway via expression of an eGFP reporter gene under the control of an IFN-stimulated response element (ISRE) containing MxA promoter.; assay type: functional; details: 30 µM
[7] = molecular target: T4, Tyrosyl-tRNA synthetase, putative (Trypanosoma cruzi (strain CL Brener)) (UniProt Q4DSP6); assay: Trypanosoma cruzi tyrosyl tRNA synthetase (TcYRS) _High Tyrosine SOP; assay type: functional; details: 30 µM; note: in the data most compounds retested in dose-response had high values
T4 sequence (whole entry): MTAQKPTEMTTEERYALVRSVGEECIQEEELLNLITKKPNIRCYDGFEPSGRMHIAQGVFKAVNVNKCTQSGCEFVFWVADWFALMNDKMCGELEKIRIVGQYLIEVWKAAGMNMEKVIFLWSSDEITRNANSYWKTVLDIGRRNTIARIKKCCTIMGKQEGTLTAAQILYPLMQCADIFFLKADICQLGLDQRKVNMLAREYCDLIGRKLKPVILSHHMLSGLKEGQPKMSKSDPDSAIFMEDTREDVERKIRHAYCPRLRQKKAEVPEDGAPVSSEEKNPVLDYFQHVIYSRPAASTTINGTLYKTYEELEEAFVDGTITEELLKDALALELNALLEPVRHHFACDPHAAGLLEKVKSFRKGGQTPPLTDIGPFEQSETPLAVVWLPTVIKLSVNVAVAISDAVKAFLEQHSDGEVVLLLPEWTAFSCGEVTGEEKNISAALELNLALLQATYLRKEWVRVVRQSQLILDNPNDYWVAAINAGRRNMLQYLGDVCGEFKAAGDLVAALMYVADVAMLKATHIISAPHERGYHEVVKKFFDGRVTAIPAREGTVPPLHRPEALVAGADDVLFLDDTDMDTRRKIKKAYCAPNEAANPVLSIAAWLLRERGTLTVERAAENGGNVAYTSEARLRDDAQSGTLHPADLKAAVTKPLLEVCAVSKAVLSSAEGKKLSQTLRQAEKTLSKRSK

[8] = molecular target: T4, Tyrosyl-tRNA synthetase, putative (Trypanosoma cruzi (strain CL Brener)); assay: Trypanosoma cruzi tyrosyl tRNA synthetase (TcYRS) SOP; assay type: functional; details: 30 µM
[9] = molecular target: Chromo domain-containing protein 1 (Saccharomyces cerevisiae (strain ATCC 204508 / S288c) (Baker's yeast)) (UniProt P32657); assay: ScCHD-1 Enzyme Inhibition Assay; assay type: functional; details: 30 µM; note: in the data most compounds retested in dose-response had high values
Chain of Chromo domain-containing protein 1 (Saccharomyces cerevisiae (strain ATCC 204508 / S288c) (Baker's yeast)) (P32657 whole entry, the tested form may be a part): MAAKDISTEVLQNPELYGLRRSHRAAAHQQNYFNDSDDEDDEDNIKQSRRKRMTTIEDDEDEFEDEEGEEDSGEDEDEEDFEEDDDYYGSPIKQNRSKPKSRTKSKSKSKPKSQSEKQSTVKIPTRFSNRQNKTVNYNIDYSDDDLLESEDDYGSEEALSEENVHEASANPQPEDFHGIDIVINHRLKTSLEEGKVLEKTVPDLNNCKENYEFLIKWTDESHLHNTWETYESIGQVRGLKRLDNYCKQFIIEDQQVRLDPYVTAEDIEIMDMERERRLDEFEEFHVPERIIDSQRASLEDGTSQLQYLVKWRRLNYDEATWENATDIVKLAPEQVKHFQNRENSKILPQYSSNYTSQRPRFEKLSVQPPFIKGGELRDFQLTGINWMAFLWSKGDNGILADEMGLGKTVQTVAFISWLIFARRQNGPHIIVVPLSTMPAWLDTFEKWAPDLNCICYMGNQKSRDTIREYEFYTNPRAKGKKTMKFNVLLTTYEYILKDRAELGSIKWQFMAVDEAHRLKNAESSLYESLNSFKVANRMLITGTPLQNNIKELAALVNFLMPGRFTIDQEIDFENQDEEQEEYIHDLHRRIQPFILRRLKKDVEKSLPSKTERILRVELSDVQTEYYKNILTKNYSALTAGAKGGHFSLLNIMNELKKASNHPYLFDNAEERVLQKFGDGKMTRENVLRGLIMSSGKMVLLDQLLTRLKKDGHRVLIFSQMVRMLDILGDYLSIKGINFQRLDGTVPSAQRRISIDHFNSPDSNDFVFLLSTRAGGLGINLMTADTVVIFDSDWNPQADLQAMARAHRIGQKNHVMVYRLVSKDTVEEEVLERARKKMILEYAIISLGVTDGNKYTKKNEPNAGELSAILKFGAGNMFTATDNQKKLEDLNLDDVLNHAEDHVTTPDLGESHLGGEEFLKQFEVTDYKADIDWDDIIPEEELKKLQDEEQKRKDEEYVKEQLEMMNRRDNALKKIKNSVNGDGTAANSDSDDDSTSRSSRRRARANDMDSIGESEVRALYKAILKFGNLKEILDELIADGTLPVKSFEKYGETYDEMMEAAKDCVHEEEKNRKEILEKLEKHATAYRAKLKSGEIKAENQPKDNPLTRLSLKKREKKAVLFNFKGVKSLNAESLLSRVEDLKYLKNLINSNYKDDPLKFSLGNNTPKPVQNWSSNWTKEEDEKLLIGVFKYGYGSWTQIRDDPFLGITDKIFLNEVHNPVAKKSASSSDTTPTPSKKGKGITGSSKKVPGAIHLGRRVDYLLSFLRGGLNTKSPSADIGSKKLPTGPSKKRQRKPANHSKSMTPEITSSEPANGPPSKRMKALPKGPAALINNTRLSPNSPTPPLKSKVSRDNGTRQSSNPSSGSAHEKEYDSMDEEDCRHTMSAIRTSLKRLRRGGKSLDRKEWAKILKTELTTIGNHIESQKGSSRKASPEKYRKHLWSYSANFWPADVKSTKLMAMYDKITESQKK

Compound | Percent Effect [1] | Percent Effect [2] | Percent Effect [3] | Percent Effect [4] | Percent Effect (Trypanosoma cruzi) | Percent Effect [5] | Percent Effect [6] | Percent Effect (Homo sapiens) | Percent Effect [7] | Percent Effect [8] | Percent Effect [9]
Cc1n[nH]c(C)c1C1CCCN1C(=O)CNC(=O)C(C)(C)C (stereo unspecified) | -0.905% | 8.22% | 0.299% | 14% | 2.74% | 20.9% | 11.5% | -2.46% | 0% | 5% | -4.49%
c1cnc(-c2cnc(N3CCSCC3)nc2C2CCCO2)cn1 (stereo unspecified) | -4.61% | 6.76% | 9.87% | 3.27% | -5.53% | -1.16% | 9.98% | 10.7% | 1.07% | 6.49% | -13.3%
Cc1cnn(CC2CCCN2Cc2cc(=O)n3ccccc3n2)c1 (stereo unspecified) | -4.27% | -2.7% | -0.318% | -1.03% | 2.05% | 2.73% | 16.7% | -16.2% | 7.53% | 8.64% | -4.06%
COCCC(=O)N1CCc2cc(Cl)cc(Cl)c2C1 | -3.86% | -44.2% | 0.226% | 19.2% | 1.87% | 0% | 14% | -16.1% | -3.23% | -1.24% | 126%
CNS(=O)(=O)c1ccc(CNC(=O)NCC2CCCO2)cc1 (stereo unspecified) | -5% | 13% | 16.9% | -9.06% | 1.67% | -2.74% | 12.8% | 14.9% | 0.952% | 18.8% | -17.3%
OCC1CCCN1c1cc(N2CCc3ccccc3C2)ncn1 (stereo unspecified) | -5.73% | 5.2% | -4.03% | -9.93% | 8.13% | -6.95% | 7.84% | -3.87% | 3.81% | 14.1% | -20.3%
Cc1cc(C)n(CC2CCCCN2CC(=O)Nc2nncs2)n1 (stereo unspecified) | -3.75% | 8% | -5.11% | 15% | 7.69% | 14.6% | 0.349% | 13.2% | 6.01% | 16.1% | -8.51%
CN(C(=O)CCNC(=O)NC1CCCCC1)c1ccccc1 | -3.57% | 21.1% | -2.45% | -10.2% | 3.21% | -1.18% | 14.3% | 8.02% | 3.19% | 13% | -0.404%
c1ccc(-n2cc(CN3CCCC(Cn4cncn4)C3)nn2)cc1 (stereo unspecified) | -2.56% | 3.8% | 7.41% | 3.66% | -3.79% | -0.215% | 15.4% | 12.2% | 7.29% | 12.7% | -25.5%
Cc1ccc(NC2CCN(C(=O)Cc3cccc(F)c3)CC2)nn1 | -1.31% | 21.6% | -15.1% | 7.97% | 7.83% | -12% | 6.67% | 6.31% | 9.36% | 28.4% | -10.9%
O=C1N(Cc2cccc(F)c2F)CCCC1(O)CN1CCCOCC1 (stereo unspecified) | -6.11% | -5.33% | -3.73% | 6.26% | 1.46% | 0% | 5.06% | 5.93% | 4.92% | 11.1% | -4.58%
CNC(=O)c1cnc(/C=C/c2cc(OC)cc(OC)c2)s1 | -6.6% | -5.41% | -2.31% | 7.75% | -6.25% | 0.417% | 21.4% | 18.1% | 1.98% | -6.1% | -3.49%
O=C(Cc1ccc2c(c1)OCO2)N1CCN(c2cnccn2)CC1 | -1.75% | 15.8% | -3.5% | 4.13% | 6.77% | 4.21% | 8.69% | 2.58% | 5.39% | 21.9% | -11.8%
CC(NC(=O)N1CCC(n2cncn2)CC1)c1ccc(F)cc1F (stereo unspecified) | -3.51% | 12.7% | -2.69% | 7.75% | -0.0944% | -1.14% | 8.6% | 8.31% | 5.42% | 13.9% | -5.72%
CC(C)OCCCN1CCCC(c2nc3ccccc3n2C(C)C)C1 (stereo unspecified) | -2.17% | 13.5% | -7.28% | -1.96% | 3.32% | 32.9% | 15% | 22.4% | 9.9% | 13.4% | 6.88%
O=C1N(CCCc2ccccc2)CCCC1(O)CNCc1ccccc1 (stereo unspecified) | -3.24% | 2.7% | -10.2% | 31.6% | 4.4% | -0.248% | 8.5% | -7.46% | 8.6% | 18.5% | -3.9%
